Experimental data from PubChem BioAssay (Tox21).
Inconclusive results are not listed. The source made the active and inactive calls. Unless noted, calls follow the shape of the dose curve; as a rule, active = well fitted curve in the direction sought with a large enough effect in the repeat runs; inconclusive = weak or mixed curves; inactive = no such curve, though single readings can be large; an effect the other way counts as inactive or inconclusive.

Columns and labels:
[1] = qHTS assay to identify aromatase inhibitors - cell viability counter screen (AID 743084);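 also: cells stimulated with testosterone during compound exposure; nearly all actives have a fitted effect of over 55% in size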
[2] = molecular target: Aryl hydrocarbon receptor (Homo sapiens) (UniProt P35869); experiment: qHTS assay to identify small molecule that activate the aryl hydrocarbon receptor (AhR) signaling pathway (AID 743085);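 also: HG2L7.5c1 human HepG2 liver cells with stably integrated DRE-driven firefly reporter; series mostly up to about 70 µM; nearly all actives have a fitted effect of over 15% in size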
Sequence of Aryl hydrocarbon receptor (Homo sapiens) (P35869 whole entry, looked up): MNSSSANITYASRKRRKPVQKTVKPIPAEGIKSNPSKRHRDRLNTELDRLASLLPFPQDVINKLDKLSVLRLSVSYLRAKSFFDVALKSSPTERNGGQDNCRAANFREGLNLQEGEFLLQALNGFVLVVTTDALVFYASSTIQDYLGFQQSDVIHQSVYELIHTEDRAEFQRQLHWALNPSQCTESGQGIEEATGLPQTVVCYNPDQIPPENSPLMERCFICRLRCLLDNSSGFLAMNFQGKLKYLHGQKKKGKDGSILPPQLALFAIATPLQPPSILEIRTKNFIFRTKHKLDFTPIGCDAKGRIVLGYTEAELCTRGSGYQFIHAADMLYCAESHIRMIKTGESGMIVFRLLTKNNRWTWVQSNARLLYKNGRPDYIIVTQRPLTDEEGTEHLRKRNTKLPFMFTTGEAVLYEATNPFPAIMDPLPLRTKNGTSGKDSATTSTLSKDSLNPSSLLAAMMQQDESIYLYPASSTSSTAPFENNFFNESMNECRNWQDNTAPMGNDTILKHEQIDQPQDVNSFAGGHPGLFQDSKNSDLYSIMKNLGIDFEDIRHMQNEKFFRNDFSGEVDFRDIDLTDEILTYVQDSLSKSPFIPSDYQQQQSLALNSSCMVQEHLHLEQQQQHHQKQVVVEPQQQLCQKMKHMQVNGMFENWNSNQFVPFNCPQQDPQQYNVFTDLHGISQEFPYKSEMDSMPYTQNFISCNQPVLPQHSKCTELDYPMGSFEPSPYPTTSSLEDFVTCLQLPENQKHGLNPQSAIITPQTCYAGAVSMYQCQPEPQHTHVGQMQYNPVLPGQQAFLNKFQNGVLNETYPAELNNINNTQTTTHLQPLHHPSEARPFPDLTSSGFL
How it was run: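 Cell line HG2L7.5c1 (human hepatoma, 20× DRE-luc). Plated, 5 h 37C, compound/DMSO added, 24 h 37C. CellTiter-Fluor 30 min 37C → fluorescence; then ONE-Glo 30 min RT → luminescence.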

[3] = qHTS assay to identify small molecule that activate the aryl hydrocarbon receptor (AhR) signaling pathway - cell viability counter screen (AID 743086);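 also: HepG2 liver cells carrying the AhR DRE luciferase reporter; series mostly up to about 70 µM; nearly all actives have a fitted effect of over 45% in size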
How it was run: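 HepG2-AhR-luc (HG2L7.5c1) cells, 4000/well, were preincubated 5 h at 37C, exposed to compound in qHTS format for 24 hr at 37C, then given CellTiter-Fluor for 30 min; viability was read as fluorescence in the reporter wells.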

[4] = molecular target: Peroxisome proliferator-activated receptor gamma (Homo sapiens) (UniProt P37231); experiment: qHTS assay to identify small molecule agonists of the peroxisome proliferator-activated receptor gamma (PPARg) signaling pathway (AID 743094; active = well fitted activation curve with a large enough effect in the signal ratio in the repeat runs, not every such curve was filed as active; the % refers to the signal ratio)
Sequence of Peroxisome proliferator-activated receptor gamma (Homo sapiens) (P37231 whole entry, looked up): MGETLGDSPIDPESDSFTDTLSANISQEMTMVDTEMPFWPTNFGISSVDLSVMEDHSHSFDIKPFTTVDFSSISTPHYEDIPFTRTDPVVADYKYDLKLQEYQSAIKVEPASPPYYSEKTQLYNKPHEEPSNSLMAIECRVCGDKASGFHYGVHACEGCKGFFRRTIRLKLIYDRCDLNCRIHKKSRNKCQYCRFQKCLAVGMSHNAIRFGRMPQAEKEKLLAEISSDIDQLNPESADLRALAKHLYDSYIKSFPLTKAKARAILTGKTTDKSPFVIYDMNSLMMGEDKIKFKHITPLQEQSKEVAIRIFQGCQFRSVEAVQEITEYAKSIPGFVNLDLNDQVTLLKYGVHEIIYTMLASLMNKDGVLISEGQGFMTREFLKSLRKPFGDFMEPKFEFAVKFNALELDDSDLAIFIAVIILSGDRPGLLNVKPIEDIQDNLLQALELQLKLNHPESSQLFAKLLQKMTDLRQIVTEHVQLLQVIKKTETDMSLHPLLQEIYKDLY
How it was run: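 Cell-based bla reporter, HEK293H background, PPARg-driven UAS. Pre-incubation 5 h, 37C, 5% CO2. Compound 17 h, 37C. Substrate 1 h RT; fluorescence.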

[5] = molecular target: Peroxisome proliferator-activated receptor gamma (Homo sapiens) (UniProt P37231); experiment: qHTS assay to identify small molecule antagonists of the peroxisome proliferator-activated receptor gamma (PPARg) signaling pathway (AID 743191; calls by dose curve; also: series mostly up to about 63 µM; nearly all actives have a fitted effect of over 30% in size)
How it was run: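 GeneBLAzer PPARg UAS-bla HEK293H cells carrying a UAS-driven beta-lactamase reporter were plated at 3000 cells/well, preincubated 5 h at 37C, then given compound for 17 h at 37C; LiveBLAzer B/G FRET substrate was read after 1 h at room temperature.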

[6] = qHTS assay to identify small molecule antagonists of the peroxisome proliferator-activated receptor gamma (PPARg) signaling pathway - cell viability counter screen (AID 743194); also: nearly all actives have a fitted effect of over 55% in size
How it was run: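 PPARg-UAS-bla HEK293H cells were plated, rested 5 h at 37 C, then treated with compounds plus rosiglitazone (50 nM final) for 17 h at 37 C; viability was then read by CellTiter-Glo luminescence after 30 min at room temperature.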

[7] = qHTS assay for small molecule agonists of the antioxidant response element (ARE) signaling pathway (AID 743202; active = well fitted activation curve with a large enough effect in the signal ratio in the repeat runs, not every such curve was filed as active; the % refers to the signal ratio)
How it was run: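 Following a 16 h, 37 C exposure of reporter HepG2 cells (ARE-driven beta-lactamase, 2,000 cells/well) to compounds, FRET substrate was applied for 2 h at room temperature and fluorescence intensity recorded.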

[8] = qHTS assay for small molecule agonists of the antioxidant response element (ARE) signaling pathway - cell viability counter screen (AID 743203; calls by dose curve; also: nearly all actives have a fitted effect of over 55% in size)
How it was run: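 Measured in the same wells as the beta-lactamase ARE reporter, this read-out is CellTiter-Glo luminescence from HepG2 ARE-bla cells given compounds for 16 hrs.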

[9] = qHTS assay for small molecule activators of the heat shock response signaling pathway (AID 743210; active = well fitted activation curve with a large enough effect in the signal ratio in the repeat runs, with a control signal flat, not every such curve was filed as active; the % refers to the signal ratio; also: series mostly up to about 63 µM)
How it was run: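 Heat shock element–beta-lactamase HeLa reporter cells; qHTS with compounds for 5 h at 37 C; detection by FRET substrate fluorescence after 2.5 h at RT.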

[10] = qHTS assay to identify small molecule agonists of the peroxisome proliferator-activated receptor delta (PPARd) signaling pathway - cell viability counter screen (AID 743211); also: nearly all actives have a fitted effect of over 55% in size
How it was run: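 HEK293H PPARd-bla, 3000 cells/well; 5 h preincubation 37C/5% CO2; cpd in DMSO, 17 h 37C; B/G FRET substrate 2 h RT; CellTiter-Glo 30 min RT, luminescence.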

[11] = molecular target: Peroxisome proliferator-activated receptor delta (Homo sapiens) (UniProt Q03181); experiment: qHTS assay to identify small molecule agonists of the peroxisome proliferator-activated receptor delta (PPARd) signaling pathway (AID 743212; calls by dose curve)
Sequence of Peroxisome proliferator-activated receptor delta (Homo sapiens) (Q03181 whole entry, looked up): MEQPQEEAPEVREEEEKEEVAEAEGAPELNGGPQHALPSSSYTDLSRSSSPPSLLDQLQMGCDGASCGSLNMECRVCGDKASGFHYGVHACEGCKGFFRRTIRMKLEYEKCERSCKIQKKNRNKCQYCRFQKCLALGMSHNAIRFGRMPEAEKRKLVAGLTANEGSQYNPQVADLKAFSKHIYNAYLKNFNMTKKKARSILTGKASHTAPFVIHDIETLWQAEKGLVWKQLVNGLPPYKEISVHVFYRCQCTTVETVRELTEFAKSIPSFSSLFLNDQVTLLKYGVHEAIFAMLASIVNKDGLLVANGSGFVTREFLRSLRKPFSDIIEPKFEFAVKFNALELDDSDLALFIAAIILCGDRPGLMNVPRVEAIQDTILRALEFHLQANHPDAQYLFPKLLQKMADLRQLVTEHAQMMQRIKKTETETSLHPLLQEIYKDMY
How it was run: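 Beta-lactamase reporter read by fluorescence (LiveBLAzer B/G FRET, 2 h, room temperature). Test agents, in DMSO, incubated at 37 C with PPARd-bla HEK293H cells.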

[12] = qHTS assay to identify small molecule antagonists of the peroxisome proliferator-activated receptor delta (PPARd) signaling pathway - cell viability counter screen (AID 743213); also: nearly all actives have a fitted effect of over 50% in size
How it was run: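 Luminescence from CellTiter-Glo, added after the bla read and incubated 30 min at room temperature, gives viability of HEK293H PPARd-bla cells exposed to compounds for 17 h at 37 C with 300 nM L165041.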

[13] = molecular target: Peroxisome proliferator-activated receptor delta (Homo sapiens) (UniProt Q03181); experiment: qHTS assay to identify small molecule antagonists of the peroxisome proliferator-activated receptor delta (PPARd) signaling pathway (AID 743215; active = well fitted inhibition curve with a large enough effect in the signal ratio in the repeat runs, not every such curve was filed as active; the % refers to the signal ratio;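 also: cells stimulated with agonist L165041 at 300 nM final during compound exposure; series mostly up to about 62 µM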)
How it was run: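 Fluorescence from cleaved LiveBLAzer B/G FRET substrate (2 h, room temperature) reports PPARd-driven beta-lactamase in HEK293H UAS-bla cells. Cells had been treated 17 h at 37 C with compound plus 300 nM final L165041.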

[14] = qHTS assay to identify small molecule agonists of the farnesoid-X-receptor (FXR) signaling pathway - cell viability counter screen (AID 743218); also: nearly all actives have a fitted effect of over 45% in size
How it was run: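 Readout: CellTiter-Glo luminescence, 30 min RT, multiplexed after the FXR-bla FRET reading. HEK 293T FXR-UAS-bla cells received compound 5 h post-plating and were incubated 16 h at 37 C.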

[15] = qHTS assay to identify small molecule antagonists of the farnesoid-X-receptor (FXR) signaling pathway - cell viability counter screen (AID 743221; active = well fitted cell-killing curve with a large enough effect in the repeat runs, not every such curve was filed as active; also: nearly all actives have a fitted effect of over 50% in size)
How it was run: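 Luminescence from CellTiter-Glo measures cytotoxicity in GeneBLAzer FXR-UAS-bla HEK 293T cells. Cells were exposed to compounds with 50 uM chenodeoxycholic acid (final) for 16 h at 37 C, in wells also used for the reporter readout.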

[16] = molecular target: Vitamin D3 receptor (Homo sapiens) (UniProt P11473); experiment: qHTS assay to identify small molecule agonists of the vitamin D receptor (VDR) signaling pathway (AID 743222; calls by dose curve)
Sequence of Vitamin D3 receptor (Homo sapiens) (P11473 whole entry, looked up): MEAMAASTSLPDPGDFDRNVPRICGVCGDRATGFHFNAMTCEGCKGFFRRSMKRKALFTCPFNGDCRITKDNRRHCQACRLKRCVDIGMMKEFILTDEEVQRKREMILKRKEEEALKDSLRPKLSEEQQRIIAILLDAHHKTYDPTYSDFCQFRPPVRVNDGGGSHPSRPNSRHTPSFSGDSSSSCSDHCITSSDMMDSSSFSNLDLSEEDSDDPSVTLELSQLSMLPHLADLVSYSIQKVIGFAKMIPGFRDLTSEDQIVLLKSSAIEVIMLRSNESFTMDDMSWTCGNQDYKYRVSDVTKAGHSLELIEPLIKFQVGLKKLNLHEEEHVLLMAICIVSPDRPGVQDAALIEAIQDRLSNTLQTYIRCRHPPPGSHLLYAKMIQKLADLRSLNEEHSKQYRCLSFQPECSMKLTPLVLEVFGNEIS
How it was run: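 Following 4 h attachment at 37C, VDR-bla cells (2,000 per well) received DMSO-dissolved compounds or controls. After 16 h incubation, LiveBLAzer B/G FRET substrate was added and fluorescence read 2 h later at room temperature.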

[17] = molecular target: Vitamin D3 receptor (Homo sapiens) (UniProt P11473); experiment: qHTS assay to identify small molecule antagonists of the vitamin D receptor (VDR) signaling pathway (AID 743223; active = well fitted inhibition curve with a large enough effect in the signal ratio in the repeat runs, not every such curve was filed as active; the % refers to the signal ratio)
How it was run: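 Antagonist mode uses 1alpha,25-dihydroxyvitamin D3 at 3 nM final as stimulus. VDR-bla cells receive compounds in DMSO, incubate 16 h at 37C, then a beta-lactamase FRET substrate for 2 h at room temperature before fluorescence measurement.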

[18] = qHTS assay for small molecule activators of the heat shock response signaling pathway - cell viability counter screen (AID 743209); also: nearly all actives have a fitted effect of over 50% in size
How it was run: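 Same-well multiplex: after 2.5 h room-temperature incubation with LiveBLAzer B/G substrate and fluorescence reading, CellTiter-Glo reagent was added to HSE-bla HeLa cells that had received compound for 5 h at 37 C; luminescence read after 30 min.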

[19] = molecular target: Bile acid receptor (Homo sapiens) (UniProt Q96RI1); experiment: qHTS assay to identify small molecule antagonists of the farnesoid-X-receptor (FXR) signaling pathway (AID 743217; active = well fitted inhibition curve with a large enough effect in the signal ratio in the repeat runs, not every such curve was filed as active; the % refers to the signal ratio)
Sequence of Bile acid receptor (Homo sapiens) (Q96RI1 whole entry, looked up): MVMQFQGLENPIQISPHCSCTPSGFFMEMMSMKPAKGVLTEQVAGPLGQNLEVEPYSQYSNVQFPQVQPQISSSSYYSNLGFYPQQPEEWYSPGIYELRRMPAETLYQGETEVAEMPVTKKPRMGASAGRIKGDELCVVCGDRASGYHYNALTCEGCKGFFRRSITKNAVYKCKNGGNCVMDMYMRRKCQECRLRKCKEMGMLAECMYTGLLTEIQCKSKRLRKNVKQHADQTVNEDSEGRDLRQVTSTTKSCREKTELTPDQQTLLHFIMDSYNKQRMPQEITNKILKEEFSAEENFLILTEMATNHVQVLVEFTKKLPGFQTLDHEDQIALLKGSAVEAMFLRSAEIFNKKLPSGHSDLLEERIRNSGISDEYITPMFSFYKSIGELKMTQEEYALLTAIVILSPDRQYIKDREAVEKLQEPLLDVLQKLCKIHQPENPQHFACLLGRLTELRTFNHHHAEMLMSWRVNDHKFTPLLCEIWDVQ
How it was run: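 FRET fluorescence after 2 h room-temperature LiveBLAzer loading gives the readout. Prior step: FXR-bla HEK 293T cells, seeded and incubated 5 h, received test compounds plus 50 uM final CDCA for 16 h at 37 °C.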

[20] = molecular target: Bile acid receptor (Homo sapiens) (UniProt Q96RI1); experiment: qHTS assay to identify small molecule agonists of the farnesoid-X-receptor (FXR) signaling pathway (AID 743220; active = well fitted activation curve with a large enough effect in the signal ratio in the repeat runs, not every such curve was filed as active; the % refers to the signal ratio)
How it was run: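 FXR-UAS-bla HEK 293T cells carrying a UAS-driven beta-lactamase reporter were plated for 5 h at 37C/5% CO2, then exposed to DMSO-dissolved Tox21 10K compounds for 16 h at 37C. A LiveBLAzer B/G FRET substrate was loaded for 2 h at room temperature before fluorescence reading.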
% is scaled to controls: 0 for no effect and ±100 for the full control effect.

C=CC(C)(CCC=C(C)C)OC(=O)C(C)C (stereo not given)
inactive: outcome [1] | Potency [2] | outcome [3] | outcome [4] | outcome [5] | outcome [6] | Potency [7] | outcome [8] | outcome [9] | outcome [10] | outcome [11] | outcome [12] | outcome [13] | outcome [14] | outcome [15] | outcome [16] | outcome [17]

CCCCC(CC)CCC(CC(C)C)OS(=O)(=O)O (stereo not given)
inactive: outcome [1] | Potency [2] | outcome [3] | outcome [4] | outcome [5] | outcome [6] | outcome [8] | Potency [18] | outcome [9] | outcome [10] | outcome [12] | outcome [19] | outcome [14] | outcome [20] | outcome [15] | outcome [16] | outcome [17]

COCc1nnc(-c2ccc[n+]([O-])c2)n1-c1c(Cl)c(Cl)cc2[nH]c(=O)c(=O)[nH]c12
inactive: outcome [1] | Potency [2] | outcome [3] | outcome [4] | outcome [5] | Potency [7] | outcome [8] | Potency [18] | outcome [9] | outcome [10] | outcome [12] | outcome [19] | outcome [14] | outcome [20] | outcome [15] | outcome [16] | outcome [17]

COC(=O)c1ccccc1Cl
inactive: outcome [1] | Potency [2] | outcome [3] | outcome [4] | outcome [5] | outcome [6] | Potency [7] | outcome [8] | outcome [9] | outcome [10] | outcome [11] | outcome [12] | outcome [13] | outcome [14] | outcome [15] | outcome [16]

COCCCOc1cc(C[C@@H](C[C@H](N)[C@@H](O)C[C@H](C(=O)NCC(C)(C)C(N)=O)C(C)C)C(C)C)ccc1OC
inactive: outcome [1] | Potency [2] | outcome [3] | outcome [4] | outcome [5] | Potency [7] | outcome [8] | Potency [18] | outcome [9] | outcome [10] | outcome [12] | outcome [14] | outcome [15]

N=C(N)N1CCc2ccccc2C1
inactive: outcome [1] | Potency [2] | outcome [3] | outcome [4] | ratio activity, negative = inhibition [5] -11.9% [at 5.95 µM] | activity change, negative = cytotoxicity [6] 0.134% [at 5.95 µM] | activation [7] -8.74% [at 8.36 µM] | viability change, negative = cytotoxic [8] -8.38% [at 8.36 µM] | activation [9] -0.5% [at 5.95 µM] | activity change, negative = cytotoxicity [10] 3.73% [at 5.95 µM] | activation [11] 2.47% [at 5.95 µM] | viability change, negative = cytotoxic [12] -9.71% [at 6.26 µM] | ratio activity, negative = inhibition [13] -18.7% [at 6.26 µM] | viability change, negative = cytotoxic [14] 5.62% [at 5.95 µM] | activity change, negative = cytotoxicity [15] -6.73% [at 5.95 µM] | activation [16] 4.08% [at 6.01 µM]

C/C=C/C(=O)CCCC
inactive: outcome [1] | Potency [2] | outcome [3] | outcome [4] | outcome [5] | outcome [6] | outcome [8] | Potency [18] | outcome [9] | outcome [10] | outcome [13] | outcome [19] | outcome [20] | outcome [17]

CC(C)(C)OC(=O)c1ccccc1C(=O)O
inactive: outcome [1] | Potency [2] | outcome [3] | outcome [4] | outcome [5] | outcome [6] | Potency [7] | outcome [8] | Potency [18] | outcome [11] | outcome [12] | outcome [13] | outcome [19] | outcome [14] | outcome [20] | outcome [15] | outcome [16] | outcome [17]

CCCC[O][Al]([O]CCCC)[O]CCCC
inactive: outcome [1] | Potency [2] | outcome [3] | outcome [4] | outcome [5] | outcome [6] | Potency [7] | Potency [18] | outcome [9] | outcome [10] | outcome [11] | outcome [12] | outcome [19] | outcome [14] | outcome [20] | outcome [15] | outcome [16]
